Inconclusive results are not listed. Calls of active or inactive are those of the source. Calls follow the shape of the dose curve; as a rule, active = well fitted curve in the direction sought with a large enough effect in the repeat runs; inconclusive = weak or mixed curves; inactive = no such curve, though single readings can be large; an effect the other way counts as inactive or inconclusive.
Legend:
[1] = qHTS RealTime-Glo MT Cell Viability Assay in HepG2 cells - 40 hour (AID 1224870); also: nearly all actives have a fitted effect of over 50% in size
Summary of the method: (§1)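 Real-time viability: cells seeded at 600 per well together with NanoLuc and cell-permeant prosubstrate, compounds added after 5 h incubation. Luminescence tracked at 0, 8, 16, 24, 32 and 40 h of exposure.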

[2] = A CellTox Green Cytotoxicity Assay to monitor cytotoxicity in HEK293 cells - 40 hour (AID 1224871); also: nearly all actives have a fitted effect of over 45% in size
Summary of the method: (§2)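 Read-out: fluorescence of a cell-impermeant cyanine dye staining DNA of dead cells, proportional to cytotoxicity. HEK293, 600 cells/well with reagent, compound (23 nL DMSO) added after 5 h; reads at 0, 8, 16, 24, 32, 40 h.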

[3] = qHTS RealTime-Glo MT Cell Viability Assay in HEK293 cells - 16 hour (AID 1224872); also: nearly all actives have a fitted effect of over 50% in size; also: potency is read from the fitted curve at half-maximal effect
Summary of the method: (§3)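 Nonlytic real-time viability readout: viable cells convert prosubstrate to NanoLuc substrate, giving luminescence proportional to live cell number. HEK293, 600 cells/well, compound added after 5 h, continuous culture at 37 C.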

[4] = qHTS RealTime-Glo MT Cell Viability Assay in HepG2 cells - 8 hour (AID 1224873); also: nearly all actives have a fitted effect of over 55% in size
Summary of the method: as §1

[5] = qHTS RealTime-Glo MT Cell Viability Assay in HEK293 cells - 40 hour (AID 1224874); settings: RealTime-Glo luminescence; max response: active compounds read low; also: nearly all actives have a fitted effect of over 50% in size; also: potency is read from the fitted curve at half-maximal effect
Summary of the method: (§4)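 Luminescence readout at each listed time point; HEK293, 600 cells/well, RealTime-Glo MT reagent added with cells; compounds pinned (23 nL in DMSO) after 5 h at 37 C; continuous culture at 37 C.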

[6] = A CellTox Green Cytotoxicity Assay to monitor cytotoxicity in HEK293 cells - 24 hour (AID 1224875); also: series mostly up to about 77 µM; nearly all actives have a fitted effect of over 45% in size
Summary of the method: as §2

[7] = A CellTox Green Cytotoxicity Assay to monitor cytotoxicity in HepG2 cells - 16 hour (AID 1224876); also: nearly all actives have a fitted effect of over 45% in size
Summary of the method: (§5)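 HepG2, 600 cells/well premixed w/ CellTox Green; 5 h settle, 37 C/5% CO2; pintool cpd add (DMSO); 37 C, 40 h; fluorescence read at 0, 8, 16, 24, 32, 40 h.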

[8] = A CellTox Green Cytotoxicity Assay to monitor cytotoxicity in HepG2 cells - 24 hour (AID 1224878); also: nearly all actives have a fitted effect of over 45% in size
Summary of the method: as §5

[9] = A CellTox Green Cytotoxicity Assay to monitor cytotoxicity in HepG2 cells - 40 hour (AID 1224879); also: nearly all actives have a fitted effect of over 40% in size
Summary of the method: as §5

[10] = qHTS RealTime-Glo MT Cell Viability Assay in HEK293 cells - 0 hour (AID 1224880)
Summary of the method: as §4

[11] = A CellTox Green Cytotoxicity Assay to monitor cytotoxicity in HEK293 cells - 32 hour (AID 1224881); also: nearly all actives have a fitted effect of over 40% in size
Summary of the method: as §2

[12] = A CellTox Green Cytotoxicity Assay to monitor cytotoxicity in HepG2 cells - 0 hour (AID 1224882); also: nearly all actives have a fitted effect of over 35% in size
Summary of the method: as §5

[13] = A CellTox Green Cytotoxicity Assay to monitor cytotoxicity in HepG2 cells - 32 hour (AID 1224883); also: nearly all actives have a fitted effect of over 50% in size
Summary of the method: as §5

[14] = A CellTox Green Cytotoxicity Assay to monitor cytotoxicity in HEK293 cells - 8 hour (AID 1224884); also: nearly all actives have a fitted effect of over 35% in size
Summary of the method: as §2

[15] = qHTS RealTime-Glo MT Cell Viability Assay in HepG2 cells - 16 hour (AID 1224885); also: nearly all actives have a fitted effect of over 50% in size
Summary of the method: (§6)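 Luminescence read-out: viable HepG2 cells reduce a prosubstrate to a NanoLuc substrate, giving a signal proportional to live cell number. Reads taken at 0, 8, 16, 24, 32 and 40 h of compound exposure at 37 C.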

[16] = qHTS RealTime-Glo MT Cell Viability Assay in HEK293 cells - 24 hour (AID 1224886); also: nearly all actives have a fitted effect of over 50% in size; also: potency is read from the fitted curve at half-maximal effect
Summary of the method: as §3

[17] = qHTS RealTime-Glo MT Cell Viability Assay in HEK293 cells - 8 hour (AID 1224887); also: nearly all actives have a fitted effect of over 50% in size; also: potency is read from the fitted curve at half-maximal effect
Summary of the method: as §4

[18] = A CellTox Green Cytotoxicity Assay to monitor cytotoxicity in HEK293 cells - 16 hour (AID 1224888); also: nearly all actives have a fitted effect of over 35% in size
Summary of the method: as §2

[19] = qHTS RealTime-Glo MT Cell Viability Assay in HepG2 cells - 0 hour (AID 1224889); also: nearly all actives have a fitted effect of over 50% in size
Summary of the method: as §6

[20] = qHTS RealTime-Glo MT Cell Viability Assay in HepG2 cells - 32 hour (AID 1224877); also: nearly all actives have a fitted effect of over 55% in size
Summary of the method: as §6
% is scaled to controls: 0 for no effect and ±100 for the full control effect.

O=C1c2ccccc2C(=O)N1CCl
inactive: outcome [1] | Potency [2] | Potency [3] | outcome [4] | max response [5] 1.28% | outcome [6] | outcome [7] | outcome [8] | Potency [9] | Potency [10] | Potency [11] | outcome [12] | Potency [13] | Potency [14] | outcome [15] | Potency [16] | Potency [17] | outcome [18] | Potency [19]

CC(C)CC(C)CC(C)CC(C)COC(=O)c1ccccc1C(=O)OCC(C)CC(C)CC(C)CC(C)C (stereo not drawn)
inactive: outcome [1] | Potency [2] | Potency [3] | outcome [4] | max response [5] 4.21% | outcome [6] | outcome [20] | outcome [8] | Potency [9] | Potency [11] | outcome [12] | Potency [13] | Potency [14] | outcome [15] | Potency [16] | Potency [17] | outcome [18] | Potency [19]

CC(C)(C)NC(N)=O
inactive: outcome [1] | Potency [2] | Potency [3] | outcome [4] | max response [5] 1.11% | outcome [7] | outcome [20] | outcome [8] | Potency [9] | Potency [10] | Potency [11] | outcome [12] | Potency [13] | Potency [14] | outcome [15] | Potency [16] | Potency [17] | outcome [18] | Potency [19]

O=C(Nc1ccc(Cl)c(Cl)c1)C1CC1
inactive: outcome [1] | Potency [2] | outcome [4] | outcome [7] | outcome [20] | outcome [8] | Potency [9] | Potency [11] | outcome [12] | Potency [13] | Potency [14] | outcome [15] | outcome [18] | Potency [19]
active: Potency [3] 9.52 µM | Potency [5] 8.49 µM | Potency [16] 9.52 µM | Potency [17] 19 µM

CCOc1cc(NC(C)=O)ccc1C(=O)OC
inactive: outcome [1] | Potency [2] | Potency [3] | outcome [4] | max response [5] -4.96% | outcome [6] | outcome [7] | outcome [8] | Potency [9] | Potency [10] | Potency [11] | outcome [12] | Potency [13] | Potency [14] | outcome [15] | Potency [16] | Potency [17] | outcome [18] | Potency [19]

C[C@H](CCC(=O)O)[C@H]1CC[C@H]2[C@@H]3C(=O)C[C@@H]4CC(=O)CC[C@]4(C)[C@H]3CC(=O)[C@]12C
inactive: outcome [1] | Potency [2] | Potency [3] | outcome [4] | max response [5] 4.35% | outcome [6] | outcome [8] | Potency [9] | Potency [10] | Potency [11] | outcome [12] | Potency [13] | Potency [14] | outcome [15] | Potency [16] | Potency [17] | outcome [18] | Potency [19]

Cc1ccc(C=O)cc1C
inactive: outcome [1] | Potency [2] | Potency [3] | outcome [4] | outcome [6] | outcome [7] | outcome [20] | outcome [8] | Potency [9] | Potency [10] | Potency [11] | outcome [12] | Potency [13] | Potency [14] | outcome [15] | Potency [16] | Potency [17] | outcome [18] | Potency [19]

C[C@@H](Oc1ccc(CNC(=O)c2cccnc2Oc2ccc3c(c2)OCO3)c(F)c1)C(=O)O
inactive: outcome [1] | Potency [2] | Potency [3] | outcome [4] | max response [5] 9.55% | outcome [6] | outcome [20] | outcome [8] | Potency [9] | Potency [10] | Potency [11] | outcome [12] | Potency [13] | Potency [14] | outcome [15] | Potency [16] | Potency [17] | outcome [18] | Potency [19]

Cc1ccccc1OCC(O)CO (stereo not drawn)
inactive: outcome [1] | Potency [2] | Potency [3] | outcome [4] | max response [5] 1.4% | outcome [6] | outcome [20] | outcome [8] | Potency [9] | Potency [10] | Potency [11] | outcome [12] | Potency [13] | Potency [14] | outcome [15] | Potency [16] | Potency [17] | outcome [18] | Potency [19]

Cc1cccc(C)c1OCC(C)N (stereo not drawn)
inactive: outcome [1] | Potency [2] | Potency [3] | outcome [4] | max response [5] 2.76% | outcome [6] | outcome [7] | outcome [8] | Potency [9] | Potency [11] | outcome [12] | Potency [13] | Potency [14] | outcome [15] | Potency [16] | Potency [17] | outcome [18] | Potency [19]

O=C1O[C@@H]2[C@@H](O)[C@H](O)O[C@@H]2[C@H]1O
inactive: outcome [1] | Potency [2] | Potency [3] | outcome [4] | max response [5] -0.399% | outcome [6] | outcome [7] | outcome [8] | Potency [9] | Potency [10] | Potency [11] | outcome [12] | Potency [13] | Potency [14] | outcome [15] | Potency [16] | Potency [17] | outcome [18] | Potency [19]

NS(=O)(=O)c1ccc(NC(=O)CCC(=O)O)cc1
inactive: outcome [1] | Potency [2] | Potency [3] | outcome [4] | outcome [6] | outcome [7] | outcome [20] | outcome [8] | Potency [9] | Potency [10] | Potency [11] | outcome [12] | Potency [13] | Potency [14] | outcome [15] | Potency [16] | Potency [17] | outcome [18] | Potency [19]

CC/C=C\CC1=C(C)CCC1=O
inactive: outcome [1] | Potency [2] | Potency [3] | outcome [4] | max response [5] 0.983% | outcome [6] | outcome [20] | outcome [8] | Potency [9] | Potency [10] | Potency [11] | outcome [12] | Potency [13] | Potency [14] | outcome [15] | Potency [16] | Potency [17] | outcome [18] | Potency [19]

Source: PubChem BioAssay (Tox21)
